Measurements taken from PubChem BioAssay (NCI).
About 83,000 compounds went through this panel and 20% of them were active in at least one assay; those are over-represented in the sample as a whole.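 Note: values are percent growth. 100 is the growth of untreated cells, values between 100 and 0 indicate rising inhibition; between -100 and 0 indicates cell death.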 Activity calls are given as the source filed them. Rule for the calls: active = growth percent below 10; inactive = the rest.

The molecules below were run on BT-549 breast (assay: NCI-60 one-dose screen, 48 h (100 = growth as untreated, 0 = no growth, -100 = all killed)). Details: 10 µM unless noted.

Compound	growth
Cc1cc(=O)oc2cc(Oc3nc(-c4ccccc4)cn4c(-c5ccccc5)cnc34)ccc12	82.6% (inactive)
Cc1ccc2c(n1)C[C@H](C(C)(C)O)CC[C@H]2C	112% (inactive)
Nc1nc(N)c2c(n1)NC(c1cccc(Nc3ccnc4cc(C(F)(F)F)ccc34)c1)CC(c1ccc(Cl)cc1)=N2 (stereo not given)	114% (inactive)
C(CCCSC1=NCCN1)CCSC1=NCCN1	112% (inactive)
O=S(=O)(Nc1ccc(Br)cc1)c1ccc(-c2cnc(C3CC3)o2)cc1	47.1% (inactive)
Nc1n[nH]c2cccc(C#Cc3cccc(C(=O)Nc4ccc(Cl)c(C(F)(F)F)c4)c3)c12	78.3% (inactive)
NC(=N\N=C/c1ccc(Cl)cc1Cl)/C(N)=N\N=C/c1ccc(Cl)cc1Cl	111% (inactive)
COc1cc(C(=O)/C=C/c2c(-c3cccs3)nc3sc(C)cn23)cc(OC)c1OC	-0.944% (active)
Nc1nc(=O)n([C@H]2CC=C(CO)O2)cc1F	114% (inactive)
COc1ccc(Nc2nccc(Nc3ccc4[nH]ncc4c3)n2)cc1	44.2% (inactive)
Cc1[nH]c(C(=O)Nc2ccccc2OC2CCNC2)c(Cl)c1Cl (stereo not given)	88% (inactive)
CCN1CCN(CCOc2ccc(CNc3ccc4nc(CCC5CCCCC5)[nH]c4c3)cc2)CC1	65.6% (inactive)
O=C1NCCS(=O)(=O)/C1=C\C=C\c1cccc(C(F)(F)F)c1	20.2% (inactive)
CCCCCCCCCCCCCC[n+]1ccc2c(C)c3c(c(C)c2c1)c1cc(O)ccc1n3CC	-74.3% (active)
CCCc1cc(CCC)n2nc(N)nc2n1	92.9% (inactive)
O=S(=O)(c1ccc(NCSc2nc3ccccc3s2)cc1)c1ccc(NCSc2nc3ccccc3s2)cc1	87.5% (inactive)
COc1cc(/C=C2\CN(S(=O)(=O)c3ccc(C)cc3)C/C(=C\c3cc(CN4CCCC4)c(O)c(OC)c3)C2=O)cc(CN2CCCC2)c1O	12.7% (inactive)
Cc1cccc(CN(Nc2ccccc2)c2ccccc2)n1	111% (inactive)
O=C(NS(=O)(=O)c1ccccc1)n1cc(-c2ccncc2)c(-c2cc(O)cc(Cl)c2)n1	101% (inactive)
CCCCN(CCC#N)C(N)=O	109% (inactive)

Compound	growth
CCOC(=O)/C(=C/c1ccc([N+](=O)[O-])cc1)C(=O)c1ccccc1	6.8% (active)
N#Cc1c(-c2ccc(F)cc2)cc(-c2cccc(Cl)c2)[nH]c1=O	54.6% (inactive)
O=C(Nc1cccc(Cn2c(=O)[nH]c3ccc(Oc4ncccn4)cc3c2=O)c1)c1cccc(Cl)c1	43.8% (inactive)
O=C1c2c(c3c4cccnc4[nH]c3c3ccc4ccccc4c23)C(=O)N1O	45% (inactive)
COC(=O)c1nc(-c2ccccc2)oc1S(=O)(=O)N1CCN(c2ccc(OC)cc2)CC1	76.6% (inactive)
O=C1c2ccccc2-c2c1c1ccncc1c(=O)n2CCCn1ccnc1	46.7% (inactive)
COc1cc(-c2c(-c3ccccc3)c[nH]c2C(=O)NCCCO)c(OC)c2c1OCO2	106% (inactive)
C=C(C)Cn1c(SCC(=O)c2cccs2)nc2sc3c(c2c1=O)CCCC3	81.2% (inactive)
CNC1=C([N+](=O)[O-])C(c2ccc(OC)cc2)C(C#N)=C(c2ccc[nH]2)O1 (stereo not given)	101% (inactive)
Cn1cc(-c2nc(-c3c[nH]c4c(Cl)nccc34)cs2)c2ccccc21	110% (inactive)
N/C(=N\c1nc2ccccc2s1)NC(=O)Nc1ccccc1	49.5% (inactive)
C#Cc1ccc(NC(=O)Cc2ccc(/C=C/C(=O)c3nccn3C)cc2)cc1	71.2% (inactive)
Cc1cc2c(C(C)C)c(O)c(O)c(/C=N/O)c2c(O)c1-c1c(C)cc2c(C(C)C)c(O)c(O)c(/C=N/O)c2c1O	23.8% (inactive)
O=C(Nc1ccc2[nH]ncc2c1)c1csc(Nc2ccccc2)n1	62% (inactive)
COC(=O)c1nc(-c2ccccc2)oc1S(=O)(=O)NCC(c1ccc(Cl)cc1)N1CCCCC1 (stereo not given)	55.8% (inactive)
O=C(Nc1ccc(Oc2cccc(F)c2)c(Cl)c1)c1cnccn1	59.9% (inactive)
COc1ccc(Nc2nc(Nc3cc(C)[nH]n3)c3cc(OC)c(OC)cc3n2)cc1	-87.5% [20 µM] (active)
COC(=O)c1cc(-c2ccc(OC)c(OC)c2)[nH]c1N/N=C/c1c(Cl)cccc1Cl	37.7% (inactive)
CC(C)=CCC[C@](C)(O)C1CC[C@]2(C)[C@@H]1CC[C@@H]1[C@@]3(C)CC/C(=N\OCCC#N)C(C)(C)[C@@H]3CC[C@]12C (stereo not given in full)	102% (inactive)
N#C/C(=C\c1cccc2cnccc12)N1N=NC2C=CC=CC21 (stereo not given)	41.6% (inactive)
